We go through 18 molecules from PubChem BioAssay (Tox21).

Records with an inconclusive call do not appear. Values without a mark were called inactive. Active and inactive are the calls of the source. The call rests on the fitted dose curve; in most records, active means well fitted curve in the direction sought with a large enough effect in the repeat runs; inconclusive means weak or mixed curves; inactive means no such curve, though single readings can be large; an effect the other way counts as inactive or inconclusive.

Experiment [1] in a line: qHTS RealTime-Glo MT Cell Viability Assay in HepG2 cells - 40 hour (AID 1224870). Further: on the % scale 0 is the no-effect control and ±100 the full control effect; nearly all actives have a fitted effect of over 50% in size. The method, boiled down: (§1)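 HepG2 cells (600/well) mixed with RealTime-Glo MT reagent, settled 5 h at 37 C/5% CO2 before compound addition. Nonlytic NanoLuc luminescence from viable-cell prosubstrate reduction read repeatedly during 40 h treatment at 37 C.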
A short description of experiment [2]: A CellTox Green Cytotoxicity Assay to monitor cytotoxicity in HEK293 cells - 40 hour (AID 1224871). Further: on the % scale 0 is the no-effect control and ±100 the full control effect; nearly all actives have a fitted effect of over 45% in size. The procedure, abridged:
(§2)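 Real-time, in one plate: 600 HEK293 cells/well with dead-cell DNA dye, pinned compound after 5 h, 37 C incubation over 40 h; viable cells give no appreciable fluorescence.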

Experiment [3] is described as follows: qHTS RealTime-Glo MT Cell Viability Assay in HEK293 cells - 16 hour (AID 1224872). Further: nearly all actives have a fitted effect of over 50% in size. Further: potency means the concentration at half of the fitted maximal effect. On activity change, negative = cytotoxicity: top concentration of the series differs between compounds; on the % scale 0 is the no-effect control and ±100 the full control effect. The procedure, abridged:
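Quantitative high-throughput screen of the Tox21 10K library in HEK293: cells and RealTime-Glo reagents plated together, compound added at 5 h, luminescence monitored through 40 h at 37 C.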
On the technique in general: Quantitative high-throughput screening tests each substance at several concentrations.

Experiment [4] in a line: qHTS RealTime-Glo MT Cell Viability Assay in HepG2 cells - 8 hour (AID 1224873). Further: on the % scale 0 is the no-effect control and ±100 the full control effect; nearly all actives have a fitted effect of over 55% in size. The procedure, abridged: as §1
Experiment [5] in a line: A CellTox Green Cytotoxicity Assay to monitor cytotoxicity in HEK293 cells - 24 hour (AID 1224875). Further: series mostly up to about 77 µM; on the % scale 0 is the no-effect control and ±100 the full control effect; nearly all actives have a fitted effect of over 45% in size. The procedure, abridged: as §2
Experiment [6] is described as follows: A CellTox Green Cytotoxicity Assay to monitor cytotoxicity in HepG2 cells - 16 hour (AID 1224876). Further: on the % scale 0 is the no-effect control and ±100 the full control effect; nearly all actives have a fitted effect of over 45% in size. The method, boiled down:
(§3)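 Cytotoxicity was tracked as dead-cell DNA fluorescence in HepG2 cells treated with test compounds at 37 C; each time-point value comes from one kinetic series spanning 0, 8, 16, 24, 32 and 40 h.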

A short description of experiment [7]: A CellTox Green Cytotoxicity Assay to monitor cytotoxicity in HepG2 cells - 24 hour (AID 1224878). Further: on the % scale 0 is the no-effect control and ±100 the full control effect; nearly all actives have a fitted effect of over 45% in size. The method, boiled down: as §3
A short description of experiment [8]: A CellTox Green Cytotoxicity Assay to monitor cytotoxicity in HepG2 cells - 40 hour (AID 1224879). Further: on the % scale 0 is the no-effect control and ±100 the full control effect; nearly all actives have a fitted effect of over 40% in size. The procedure, abridged: as §3
The nature of experiment [9]: qHTS RealTime-Glo MT Cell Viability Assay in HepG2 cells - 32 hour (AID 1224877). Further: on the % scale 0 is the no-effect control and ±100 the full control effect; nearly all actives have a fitted effect of over 55% in size. The method, boiled down: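 Compound treatment began 5 h after plating HepG2 cells (600/well) with NanoLuc luciferase and prosubstrate. Plates stayed at 37 C for 40 h; luminescence was captured at six time points, 0 h through 40 h.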
The nature of experiment [10]: qHTS RealTime-Glo MT Cell Viability Assay in HEK293 cells - 40 hour (AID 1224874). Further: potency means the concentration at half of the fitted maximal effect; nearly all actives have a fitted effect of over 50% in size. The settings on record: RealTime-Glo luminescence; max response: stronger effect = lower value. The method, boiled down: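 Kinetic, non-lysing viability readout. Seed HEK293 (600/well) with reagent, incubate 5 h at 37 C/5% CO2, pin 23 nL compound in DMSO, incubate at 37 C, read luminescence at 0, 8, 16, 24, 32, 40 h.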

Take `CCCCCC1CCC(=O)O1` (stereo not drawn): the Potency entry in [1], in experiment [2], in experiment [3], in experiment [5], in experiment [6] and in experiment [7] was “inactive” each time. In addition, the Potency result in experiment [8] was “inactive”. Besides, the molecule was called inactive in [4].
For `Cc1ccc(NC=O)c(C)c1`, the Potency entry in [1], in experiment [2], in experiment [3], in experiment [6], in [9] and in experiment [7] was “inactive” in each case. In [8], the Potency entry was “inactive”. In [4], the molecule was called inactive.
Regarding `C=C[Si](OCC)(OCC)OCC`, the Potency entry in [1], in experiment [2], in experiment [3], in experiment [6], in [7] and in experiment [8] was “inactive” in each case. In addition, the call in [4] was inactive.
Take `Nc1ccc(F)cc1F`: the Potency result in experiment [1], in experiment [2], in experiment [3], in [5], in [6] and in [7] was “inactive” in each case. Further, in experiment [8], the Potency entry was “inactive”. Besides, the outcome in experiment [4] was inactive.
Regarding `CC1=C(C)C(=O)C(CCCCC#CCCCC#CCO)=C(C)C1=O`, the Potency result in [1], in experiment [2], in [5], in experiment [6], in [7] and in [8] was “inactive” throughout. Besides, the Potency in experiment [3] is 0.601 µM (active); in experiment [10] it was 0.674 µM (active).
In the case of `O=Cc1ccc(Cl)c([N+](=O)[O-])c1`, the Potency result in experiment [1], in experiment [2], in experiment [3], in [6], in experiment [9] and in experiment [7] was “inactive” throughout. For the same molecule, in [4], the call was inactive.
With `COc1cc(C)c(Cc2cnc(N)nc2N)cc1OC`, the Potency entry in experiment [1], in experiment [2], in experiment [3], in [5], in experiment [6] and in experiment [9] was “inactive” throughout. Further, the Potency result in experiment [7] and in experiment [8] was “inactive” each time. Also, the molecule was called inactive in [4].
With `O=C(O)c1ccc2c(c1)nc(C(=O)NC1CCN(C3CC3)CC1)n2Cc1cc(-c2ccc(Cl)s2)on1`, the results for the activity change, negative = cytotoxic in [1] and in experiment [9] were -1.55% [at 15.8 µM] and -3.33% [at 15.8 µM], respectively. Besides, the cytotoxicity increase in [2] is -0.224% [at 15.8 µM]; in experiment [6], -9.11% [at 15.8 µM]; in [8] it was -6.87% [at 15.8 µM]. Further, the activity change, negative = cytotoxicity in [3] is 7.22% [at 15.8 µM]. The viability change, negative = cytotoxic in experiment [4] is -2.47% [at 15.8 µM]. For the same molecule, the activity change in [5] is 1.12% [at 15.8 µM, stronger effect = higher value]. Also, the cytotoxicity in experiment [7] is -2.25% [at 15.8 µM].
Take `C=CC(=O)OCCCCCCCCCC`: the Potency entry in experiment [1], in experiment [2], in experiment [3], in experiment [5], in [6] and in [9] was “inactive” throughout. Besides, the Potency result in experiment [7] and in experiment [8] was “inactive” throughout. In addition, the molecule was called inactive in experiment [4].
On to `CCOC(C)OCC`, for which the Potency entry in [1], in experiment [2], in experiment [3], in [6], in [9] and in [7] was “inactive” throughout. Besides, the Potency result in experiment [8] was “inactive”. Also, the molecule was called inactive in [4].
Take `O=C(c1ccc(Cl)cc1)c1ccc(Cl)cc1`: the Potency result in experiment [1], in experiment [2], in experiment [3], in [6] and in experiment [9] was “inactive” throughout. In addition, the call in [4] was inactive.
As to `C[Si](C)(C)O[Si](C)(C)O[Si](C)(C)C`, the Potency result in experiment [1], in [2], in experiment [3], in experiment [5], in experiment [6] and in [9] was “inactive” each time. Also, the Potency result in experiment [7] and in experiment [8] was “inactive” each time. Further, in [4], the outcome was inactive.
Take `O=c1[nH][nH]c2ccccc12`: the Potency result in experiment [1], in experiment [2], in experiment [3], in [5], in experiment [6] and in experiment [9] was “inactive” throughout. Also, the Potency entry in experiment [7] and in experiment [8] was “inactive” each time. For the same molecule, the outcome in experiment [4] was inactive.
As to `CCCCCCOC(=O)c1ccccc1`, the Potency result in experiment [1], in [2], in experiment [3], in experiment [5], in experiment [6] and in experiment [9] was “inactive” throughout. Further, the Potency result in [7] and in experiment [8] was “inactive” throughout. In addition, the outcome in [4] was inactive.
For `CCCCCCCCCCCCCCCCC(=O)O`, the Potency entry in experiment [1], in experiment [2], in experiment [3], in experiment [5], in [6] and in [7] was “inactive” in each case. Besides, the Potency entry in [8] was “inactive”. For the same molecule, the molecule was classed as inactive in experiment [4].
As for `O=C(N[C@@H](Cc1ccccc1)[C@@H](O)C(=O)N1C[C@@H](O)[C@@H](O)C1)c1cc2cc(Cl)ccc2[nH]1`, the Potency result in experiment [1], in experiment [2], in [3] and in experiment [9] was “inactive” each time. For the same molecule, in [4], the call was inactive.
In the case of `COc1ccc(CN(CCN(C)C)c2ncccn2)cc1`, the Potency result in [1], in experiment [2], in experiment [3], in [5], in experiment [6] and in experiment [7] was “inactive” throughout. The Potency entry in experiment [8] was “inactive”. In experiment [4], the molecule was classed as inactive.
`O=[N+]([O-])c1ccc(Cl)cc1Cl`: the Potency result in [1], in experiment [2], in experiment [3], in [5], in experiment [6] and in experiment [7] was “inactive” in each case. Further, the Potency entry in experiment [8] was “inactive”. In experiment [4], the molecule was called inactive.
